Assay [1] can be described thus: ATG_M_61_CIS: Attagene CIS-FACTORIAL HepG2 Assay for M61 Transcription Factor (Internal Marker) (AID 2282937). The note with it: HepG2 Attagene CIS-FACTORIAL M61 internal marker reporter; actives raise or lower the signal. The method, boiled down:
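Background-control endpoint: HepG2 cells with cis-regulated reporter constructs, 24 h exposure, reporter mRNA detected via fluorescent primer extension and capillary electrophoresis; values from bidirectional fitting with DMSO baseline.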

The nature of assay [2]: ATG_EGR_CIS: Attagene CIS-FACTORIAL HepG2 Assay for human Early Growth Response 1 (EGR1) (AID 2282938). To be noted: HepG2 Attagene CIS-FACTORIAL EGR reporter mRNA; actives raise or lower the signal. The method, boiled down: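 Endpoint derived by bidirectional fitting versus DMSO vehicle. Method: cis-promoter reporter units transfected into HepG2, 24 h dosing, RNA isolation, RT-PCR with 6-FAM primer extension and HpaI digestion, then capillary electrophoresis fluorescence detection.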

Assay [3] is described as follows: ATG_M_19_CIS: Attagene CIS-FACTORIAL HepG2 Assay for M19 Transcription Factor (Internal Marker) (AID 2282939). To be noted: HepG2 Attagene CIS-FACTORIAL M19 internal marker reporter; actives raise or lower the signal. The method, boiled down:
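Background-control endpoint from a multiplexed HepG2 reporter panel. Cells carrying cis-regulated reporter constructs are treated 24 h, then reporter transcripts are amplified, fluorescently labelled and sized by capillary electrophoresis. DMSO defines baseline.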

The nature of assay [4]: ATG_Ets_CIS: Attagene CIS-FACTORIAL HepG2 Assay for human Erythroblast Transformation Specific (ETS) (AID 2282941). The note with it: HepG2 ETS cis-reporter transcription, actives raise or lower the signal. The gist of the method:
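RT-PCR/capillary electrophoresis fluorescence read-out of reporter mRNA; HepG2 transient multi-reporter transfection; 24 h compound exposure; gain or loss of signal fitted bidirectionally relative to DMSO.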

Assay [5] deals with Hepatocyte nuclear factor 3-beta (Homo sapiens) (UniProt Q9Y261). The assay is described as follows: ATG_FoxA2_CIS: Attagene CIS-FACTORIAL HepG2 Assay for human Forkhead box A2 (FOXA2) (AID 2282942). The note with it: HepG2 cis-reporter transcription factor activity, 24 h; actives raise or lower the signal. The gist of the method:
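Measured: reporter mRNA induction or loss in HepG2 transiently carrying multiple cis-regulated reporter units, 24 h after dosing. Quantified by RT-PCR plus capillary electrophoresis, normalised to DMSO.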

Assay [6] can be described thus: ATG_FoxO_CIS: Attagene CIS-FACTORIAL HepG2 Assay for human Forkhead box O (FoxO) (AID 2282943). To be noted: HepG2 Attagene cis-reporter, FoxO element, mRNA; actives raise or lower the signal. The method, boiled down:
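Human hepatoma HepG2 cells carry transiently introduced reporter transcription units controlled by cis promoter elements. Chemical treatment lasted 24 h, and mRNA signal was compared with DMSO.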

Assay [7] is described as follows: ATG_GATA_CIS: Attagene CIS-FACTORIAL HepG2 Assay for human GATA Binding Protein (AID 2282944). The note with it: HepG2 GATA cis-element reporter, Attagene multiplex mRNA; actives raise or lower the signal. The gist of the method: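 Endogenous transcription factor activity was captured through cis-promoter-driven reporters in transfected HepG2 cells. After 24 h exposure, reporter transcripts were quantified by RT-PCR with fluorescent capillary electrophoresis, and responses fitted both directions against DMSO.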

The nature of assay [8]: ATG_GLI_CIS: Attagene CIS-FACTORIAL HepG2 Assay for human Zinc Finger Protein GLI1 (AID 2282945). To be noted: HepG2, Attagene cis-factorial reporter mRNA, GLI element; actives raise or lower the signal. The method, boiled down:
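Bidirectional curve fits relative to DMSO, using reporter mRNA levels from RT-PCR plus capillary electrophoresis. Cells were HepG2 transiently carrying cis-regulated reporter constructs, harvested 24 h after dosing.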

Assay [9] deals with Bile acid receptor (Homo sapiens) (UniProt Q96RI1). Kind of assay: ATG_IR1_CIS: Attagene CIS-FACTORIAL HepG2 Assay for human Nuclear Receptor Subfamily 1 Group H Member 4 (NR1H4), IR1 submotif (AID 2282946). The note with it: IR1 reporter transcription, actives raise or lower the signal. The gist of the method: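 HepG2 cells transiently transfected with multiplexed cis-element reporter units read endogenous transcription factor activity. After 24 h compound exposure, reporter mRNA was quantified by RT-PCR, fluorescent labelling, HpaI digestion and capillary electrophoresis; bidirectional fitting versus DMSO baseline.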

Assay [10] can be described thus: ATG_GRE_CIS: Attagene CIS-FACTORIAL HepG2 Assay for human Glucocorticoid Response Elements (GRE) (AID 2282947). The note with it: HepG2 GRE cis-reporter, Attagene multiplex mRNA; actives raise or lower the signal. The gist of the method:
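Reporter transcripts read by RT-PCR with capillary electrophoresis fluorescence after a 24 h chemical exposure of HepG2 cells transiently transfected with multiple cis-element reporter units. Gain or loss fitted against DMSO.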

For 28 compounds, outcome and AC50 results are on record in PubChem BioAssay (EPA / NIEHS).

Usually AC50 stands for the midpoint of the concentration-response curve, whichever way the signal moves.

Active and inactive are the calls of the source. How the source made its calls: active means hit-call score of the fitted dose curve at least 0.9, where 1 is the maximum; inactive means score below 0.9.

Chain of Bile acid receptor (Homo sapiens) (Q96RI1 whole entry, looked up): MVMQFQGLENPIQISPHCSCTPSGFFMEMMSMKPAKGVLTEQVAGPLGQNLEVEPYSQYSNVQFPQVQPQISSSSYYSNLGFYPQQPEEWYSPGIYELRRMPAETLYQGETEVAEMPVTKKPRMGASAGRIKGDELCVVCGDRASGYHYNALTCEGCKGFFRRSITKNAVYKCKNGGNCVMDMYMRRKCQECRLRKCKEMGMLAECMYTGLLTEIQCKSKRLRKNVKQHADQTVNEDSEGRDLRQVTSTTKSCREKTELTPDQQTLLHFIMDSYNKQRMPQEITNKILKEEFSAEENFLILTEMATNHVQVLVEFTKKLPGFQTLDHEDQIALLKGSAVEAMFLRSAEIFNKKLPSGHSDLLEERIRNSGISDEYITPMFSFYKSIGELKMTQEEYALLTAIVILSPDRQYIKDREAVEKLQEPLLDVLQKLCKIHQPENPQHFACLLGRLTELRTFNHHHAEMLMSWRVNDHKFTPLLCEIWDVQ
Chain of Hepatocyte nuclear factor 3-beta (Homo sapiens) (Q9Y261 whole entry, looked up): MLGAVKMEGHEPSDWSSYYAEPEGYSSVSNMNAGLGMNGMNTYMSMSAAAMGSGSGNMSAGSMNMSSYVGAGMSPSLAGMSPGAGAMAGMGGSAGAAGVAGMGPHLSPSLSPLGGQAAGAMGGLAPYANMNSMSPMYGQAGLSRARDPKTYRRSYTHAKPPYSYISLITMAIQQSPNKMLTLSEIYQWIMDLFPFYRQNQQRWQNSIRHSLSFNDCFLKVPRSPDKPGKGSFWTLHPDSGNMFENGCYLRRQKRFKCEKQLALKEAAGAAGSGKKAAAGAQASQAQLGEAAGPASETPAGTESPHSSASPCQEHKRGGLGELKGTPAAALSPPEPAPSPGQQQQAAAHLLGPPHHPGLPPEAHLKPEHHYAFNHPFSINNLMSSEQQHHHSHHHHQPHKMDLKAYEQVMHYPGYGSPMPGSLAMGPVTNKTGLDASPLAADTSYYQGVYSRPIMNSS

As for `COc1ccc(C(=O)Nc2nc3ccccc3c(NCc3ccccc3)c2C#N)cc1`, the compound was classed as inactive in [1], in assay [2], in assay [3], in [4], in assay [5] and in [6]. Also, the call in assay [7], in assay [8], in assay [9] and in [10] was inactive.

Turning to `CC(COCC(C)OC(=O)c1ccccc1)OC(=O)c1ccccc1` (configuration not stated), the compound was classed as inactive in [1], in assay [2], in assay [3], in assay [4], in [5] and in assay [6]. Moreover, the call in assay [7], in [8], in assay [9] and in assay [10] was inactive.

Take `OCC(CO)n1cnc(-c2ccc(F)cc2)c1-c1ccnc(Oc2ccccc2)n1`: the outcome in [1], in assay [2], in [3], in assay [4], in assay [5] and in assay [6] was inactive. Besides, the call in [7], in assay [8] and in assay [10] was inactive.

Consider `CC1=C(C)S(=O)(=O)CCS1(=O)=O`, for which the call in [1], in assay [2], in assay [3], in assay [4], in assay [5] and in assay [6] was inactive. Besides, the outcome in [7], in assay [8] and in assay [10] was inactive.

Turning to `CCOCCOCCO`, the outcome in [1], in assay [2], in assay [3], in assay [4], in assay [5] and in assay [6] was inactive. Also, the outcome in assay [7], in assay [8] and in assay [10] was inactive.

With `O=C1CCCCC1`, the result in [1], in assay [2], in [3], in assay [4], in [5] and in assay [6] was inactive. The outcome in assay [7], in assay [8] and in assay [10] was inactive.

In the case of `Cc1cc(Cc2ccc(N)c(C)c2)ccc1N`, the call in assay [1], in assay [2], in [3], in [4], in assay [5] and in assay [6] was inactive. The outcome in [7], in assay [8], in [9] and in assay [10] was inactive.

Consider `O=C1c2c(O)cccc2Cc2cccc(O)c21`, for which the outcome in [1], in assay [2], in [3], in [4], in [5] and in assay [6] was inactive. For the same compound, the compound was classed as inactive in [7], in [8], in [9] and in [10].

For the compound `O=C(O)c1cccnc1`, the result in assay [1], in [2], in assay [3], in assay [4], in assay [6] and in assay [7] was inactive. In addition, the call in [8] and in assay [9] was inactive.

`CC(C)c1cccc(C(C)C)c1`: the call in assay [1], in [2], in [3], in [4], in [5] and in [6] was inactive. The compound was classed as inactive in assay [7], in assay [8], in assay [9] and in [10].

On to `S=c1[nH]c2ccccc2s1`, for which the compound was called inactive in assay [1], in assay [2], in assay [3], in [4], in assay [5] and in [6]. In addition, the compound was called inactive in assay [7], in [8], in assay [9] and in assay [10].

Regarding `CC(C)c1cccc(C(C)C)c1NC(=O)NS(=O)(=O)c1cc(C(C)(C)O)co1`, the outcome in assay [1], in assay [2], in [3], in [4], in assay [5] and in assay [6] was inactive. Besides, the compound was called inactive in assay [7], in assay [8], in [9] and in [10].

As for `O=C1NC(=O)C(c2ccccc2)(c2ccccc2)N1`, the call in [1], in assay [2], in assay [3], in assay [4], in assay [5] and in assay [6] was inactive. Also, the call in [7], in assay [8] and in assay [10] was inactive.

For the compound `CN(C)CCCN1c2ccccc2Sc2ccc(Cl)cc21`, the result in assay [1], in assay [3], in assay [4], in assay [5], in [6] and in assay [7] was inactive. Besides, the compound was called inactive in [8], in assay [9] and in assay [10]. The AC50 in assay [2] is 13.2 µM (active).

In the case of `CC(=O)OCC(COC(C)=O)OC(C)=O`, the call in [1], in assay [2], in assay [3], in assay [4], in [5] and in assay [6] was inactive. The call in [7], in assay [8] and in assay [10] was inactive.

With `CCCCOC(=O)CCCCC(=O)OCCCC`, the compound was classed as inactive in assay [1], in assay [2], in assay [3], in [4], in assay [5] and in assay [6]. The outcome in [7] and in [8] was inactive. Besides, the AC50 in assay [10] was 178 µM (active).

Take `NC(=Nc1ccccc1)Nc1ccccc1`: the compound was called inactive in assay [1], in [3], in [4], in [5], in [6] and in assay [7]. The outcome in [8], in assay [9] and in assay [10] was inactive. Besides, the AC50 in assay [2] was 39.2 µM (active).

Consider `Nc1nc(Cl)nc2c1ncn2[C@H]1C[C@H](O)[C@@H](CO)O1`, for which the compound was classed as inactive in [1], in assay [2], in assay [3], in assay [4], in assay [5] and in [6]. Besides, the outcome in assay [7], in assay [8], in [9] and in [10] was inactive.

Take `O=C(NS(=O)(=O)/C=C/c1cccs1)c1ccc(F)cc1Br`: the compound was called inactive in assay [1], in [2], in assay [3], in [4], in assay [5] and in assay [6]. Moreover, the result in [7], in [8] and in [9] was inactive.

As to `O=C(Oc1ccccc1)c1cccc(C(=O)Oc2ccccc2)c1`, the outcome in [1], in [2], in [3], in [4], in [5] and in assay [6] was inactive. Besides, the call in assay [7], in [8], in assay [9] and in assay [10] was inactive.

For `CC(=O)OC1CC(C)OC(C)O1` (configuration not stated), the outcome in assay [1], in [2], in [3], in [4], in assay [5] and in assay [6] was inactive. Besides, the compound was called inactive in assay [7], in [8], in [9] and in assay [10].

As for `COC(=O)[C@H]1[C@H]2C[C@@H]3c4[nH]c5cc(OC)ccc5c4CCN3C[C@H]2C[C@@H](OC(=O)c2cc(OC)c(OC)c(OC)c2)[C@@H]1OC`, the outcome in assay [1], in assay [3], in assay [4], in assay [5], in assay [6] and in assay [7] was inactive. The result in assay [8] and in [10] was inactive. Besides, the AC50 in assay [2] is 8.83 µM (active).

In the case of `CC(=O)S[C@H](C(=O)N[C@H]1Cc2ccccc2[C@H]2CCC[C@@H](C(=O)O)N2C1=O)C(C)C`, the outcome in assay [1], in [2], in [3], in assay [4], in [5] and in [6] was inactive. The call in assay [7], in [8], in assay [9] and in assay [10] was inactive.

On to `CCCCC(CC)COP(=O)(OCC(CC)CCCC)OCC(CC)CCCC` (configuration not stated), for which the compound was called inactive in assay [1], in [2], in assay [3], in assay [4], in [5] and in assay [6]. Also, the call in assay [7], in [8], in assay [9] and in [10] was inactive.

Turning to `Cc1cc(SC2=C(O)C[C@@](CCc3ccc(N)cc3)(C(C)C)OC2=O)c(C(C)(C)C)cc1CO`, the compound was classed as inactive in [1], in assay [2], in assay [3], in assay [4], in assay [5] and in [6]. Besides, the call in assay [7], in assay [8], in [9] and in [10] was inactive.

Take `O=[Si]=O`: the result in assay [1], in assay [2], in assay [3], in assay [4], in [5] and in assay [6] was inactive. The call in assay [7], in assay [8] and in assay [10] was inactive.

With `COc1ccc(OC(F)(F)F)cc1CN[C@H]1CCCN[C@H]1c1ccccc1`, the call in [1], in [2], in assay [3], in assay [4], in assay [5] and in assay [6] was inactive. Further, the call in assay [7], in assay [8], in [9] and in assay [10] was inactive.

`NCCOCCOCCN`: the result in [1], in assay [2], in assay [3], in assay [4], in [5] and in assay [6] was inactive. Also, the compound was called inactive in assay [7], in assay [8] and in assay [10].
